Screening results: PubChem, National Center for Advancing Translational Sciences (NCATS)
A selection: hits, their analogues and other compounds. The true share with any hit is near 9.4%.
NPC1 prom act: activates the NPC1 promoter; Huh7 NPC1 promoter luciferase reporter, 24 h; Potency, µM (top dose mostly 9.22 µM), without a hit: at the top dose activation, most hits filed as activators; actives 2.4% (n = 320,000); AID 485313; further: % of control where 0% means no effect; nearly all actives have a fitted effect of over 60% in size
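Cells: Huh7 expressing luciferase under the NPC1 promoter, 1500/well. Seeded 2 h, compound added, incubated 24 h at 37 °C. Luciferase reagent, 10 min ambient, then luminescence.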
Rab9 prom act: activates the Rab9 promoter | Huh7 Rab9 promoter-luciferase reporter, luminescence, 24 h | Potency, µM (titrated, usually from 9.22 µM), inactives show top-dose activation, negative = inhibition, most hits filed as activators | actives 2.8% (n = 320,000); further: % of control where 0% means no effect; nearly all actives have a fitted effect of over 60% in size
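Luminescence from Amplite-detected luciferase (10 minutes, ambient) reports Rab9 promoter activation. Before that, stable Rab9-luciferase Huh7 cells (1500/well, reduced-serum OP-MEM I plus 10% FBS) were exposed to compound for 24 hours at 37C.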
FLuc counter: inhibits or activates purified firefly luciferase, miR-21 counter-screen; Potency, µM (titrated, usually from 57.5 µM), for the others: top-dose activity change, negative = inhibition, actives largely listed as inhibitors; actives 6.9% (n = 360,000); purified FLuc, Km substrates, luminescence inhibition; P08659;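 further: plate controls were vehicle for no effect and reference inhibitor for full effect; nearly all actives have a fitted effect of over 55% in size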
Target sequence (P08659 whole entry, looked up): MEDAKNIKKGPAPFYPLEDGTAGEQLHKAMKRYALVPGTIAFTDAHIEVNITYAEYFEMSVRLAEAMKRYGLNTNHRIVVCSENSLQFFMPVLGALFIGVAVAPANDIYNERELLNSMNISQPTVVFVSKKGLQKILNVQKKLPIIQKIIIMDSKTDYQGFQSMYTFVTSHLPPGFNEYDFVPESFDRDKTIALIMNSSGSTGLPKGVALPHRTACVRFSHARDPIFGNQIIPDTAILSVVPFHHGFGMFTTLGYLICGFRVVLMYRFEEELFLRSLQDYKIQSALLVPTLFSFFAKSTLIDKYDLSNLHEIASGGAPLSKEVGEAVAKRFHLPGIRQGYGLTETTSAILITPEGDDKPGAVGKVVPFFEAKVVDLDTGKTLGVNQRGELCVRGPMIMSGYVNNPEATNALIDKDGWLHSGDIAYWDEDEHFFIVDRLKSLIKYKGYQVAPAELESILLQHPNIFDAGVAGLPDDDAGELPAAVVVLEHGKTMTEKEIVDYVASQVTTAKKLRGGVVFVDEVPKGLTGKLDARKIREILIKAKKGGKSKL
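Biochemical qHTS of compounds, final roughly 60 µM downward over six points, against 10 nM purified firefly luciferase using Km concentrations of substrates (10 uM D-luciferin, 10 uM ATP) in Tris acetate pH 7.5 buffer; luminescence output.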
SMN2 splice up: increases expression of the SMN2 splice variant; HEK293 SMN2-luciferase splicing reporter, luminescence, 30-36 h; Potency, µM (series often up to 46.1 µM), inactives show top-dose activity change, positive = activation, usual class: activators; actives 2.8% (n = 210,000); AID 1458; further: % of control where 0% means no effect; nearly all actives have a fitted effect of over 55% in size
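HEK293 cells carry an SMN2 minigene-luciferase reporter in which exon 7 inclusion puts luciferase in frame. Cells were seeded at 2000 cells/well, attached for 10-12 hours, then exposed to compounds for 30-36 hours at 37C before ONE-Glo luminescence.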
ELG1 repair inh: blocks ELG1-dependent DNA repair in HEK293T cells | HEK293T ELG1-luciferase reporter, luminescence, 16 h; DNA damage induced by 5-fluorouridine | Potency, µM (doses to about 46.1 µM), for inactives: at the top dose activity change, negative = inhibition, most hits filed as inhibitors | actives 2.3% (n = 330,000); further: on the % scale 0 is the no-effect control and ±100 the full control effect; nearly all actives have a fitted effect of over 55% in size
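DMSO vehicle served as the neutral condition. Each well held 2,000 cells given 5-fluorouridine plus compound; after 16 hr at 37 °C/5% CO2, ONE-Glo was added and luciferase measured 30 min later.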
ELG1 genotox: genotoxicity induction in ELG1-luciferase HEK293T cells | HEK293T ELG1-luciferase reporter, luminescence, 16 h | Potency, µM (titrated, usually from 46 µM), for the others: top-dose activity change, positive = activation, hits mostly activators | actives 1.3% (n = 330,000) | AID 504466; further: % of control where 0% means no effect; nearly all actives have a fitted effect of over 60% in size
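HEK293T cells expressing luciferase-tagged ELG1 were exposed to compound or DMSO vehicle for 16 hr at 37 °C and 5% CO2. Luciferase activity was then measured with ONE-Glo after 30 min at room temperature.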
The depositor's hits bear a star; u = inconclusive; x = not tested or not shown; [ ] = remark or other dose. The call rests on the fitted dose curve; in most records, active means well fitted curve in the direction sought with a large enough effect; inconclusive means small, poorly fitted or top-dose-only effect, or another doubt; inactive means no such curve, though single readings can be large; an effect the other way counts as inactive or inconclusive. Potency means the concentration at half of the fitted maximal effect.

SMILES	NPC1 prom act	Rab9 prom act	FLuc counter	SMN2 splice up	ELG1 repair inh	ELG1 genotox
CC1CCC(=C(C#N)C(=O)Nc2cccc(Cl)c2)CC1 (centres undefined)	-1%	-6%	24µM*	-11%	30%	-1%
CC(C)Cn1c(N)c(C(=O)COC(=O)c2ccncc2)c(=O)n(C)c1=O	0%	1%	1%	-23%	u	-9%
Cn1c(=O)c2c(nc(CN3CCN(c4ccccc4F)CC3)n2Cc2ccc(F)cc2)n(C)c1=O	x	x	-8%	5%	x	x
COc1cc(-c2nc(C(N)=O)c3c(n2)n(-c2cccc(C)c2)c(=O)n3C)cc(OC)c1OC	x	x	5%	x	x	x
O=C(Cn1nnc(-c2ccccc2Cl)n1)N1CCCCC1	u	4µM*	17µM*	x	u	u
COc1ccccc1-[n+]1c(C)cc(/C=C2\Sc3ccccc3N2C)cc1C	-35%	-40%	2.4µM*	x	u	3%
N/C(=N\OC(=O)C(c1ccccc1)c1ccccc1)c1cccnc1	1%	-2%	0%	-6%	24%	1%
c1ccc(CN2CCN(CCOCCOc3cccc4ccccc34)CC2)cc1	-1%	-13%	-13%	-12%	18µM*	-4%
Cc1ccccc1/C(N)=N/OC(=O)/C=C/c1ccccc1	25%	u	u	u	u	u
CCc1cccc(NC(=O)CCn2c(=O)c3cccn3c3cccnc32)c1	x	x	3%	x	x	x
CCOC(=O)C1CCN(C(=O)c2cn(-c3ccccc3)nc2-c2cccnc2)CC1	1%	4%	13µM*	-2%	u	1%
CCOC(=O)c1nc(Nc2ccc(C(=O)OC(C)C)cc2)c2ccccc2n1	x	x	3%	-15%	x	x
COc1ccccc1OCC(=O)Nc1ccc2c(c1)OCO2	u	21%	15µM*	x	u	25%
COc1ccc(N/N=C(\C#N)C(=N)SCc2ccccc2)cc1	-4%	-8%	27µM*	-5%	u	-12%
COc1cc(NC(=O)Cc2noc3ccccc23)cc(OC)c1OC	x	x	-7%	x	x	x
COc1cc2nc(C3CCC3)nc(N3CCN(c4ccccn4)CC3)c2cc1OC	-2%	-1%	-4%	11%	10µM*	-7%
Cc1oc2c(c1C(=O)Nc1ccccc1Br)C1=NCCN1C=N2	x	x	-3%	x	x	x
COc1ccccc1NC(=O)CSc1nnc(-c2ccccc2C)o1	x	x	-16%	x	x	x
O=C(N/N=C/c1cccc(Cl)c1)c1c(O)c2c([nH]c1=O)CCCC2	2.8µM*	2.5µM*	u	x	u	u
CCCCOC(=O)CCc1nc2ccccc2[nH]c1=O	1%	-3%	6%	-5%	29µM*	3%
CC1=NN(c2ccccc2)C(=O)/C1=C/c1ccc(Cl)cc1	0%	0%	u	x	-3%	-6%
CCOc1ccc(-c2cn3ccccc3n2)cc1	u	u	0.54µM*	0.89µM*	u	u
C#CCn1c(S(=O)(=O)Cc2ccc(C)cc2)nc(-c2ccccc2)c1-c1ccccc1	-5%	0%	3%	30%	22%	-11%
Cc1ccc(-c2nsc(SCC(=O)NCC3CCCO3)n2)cc1 (centres undefined)	20%	29%	17µM*	-51%	-17%	-3%
O=c1ccnc(SCCc2ccccc2)[nH]1	2%	3%	-13%	x	-1%	2%
SMILES	NPC1 prom act	Rab9 prom act	FLuc counter	SMN2 splice up	ELG1 repair inh	ELG1 genotox
O=C(NCc1ccco1)c1ccccc1-c1ccccc1	-2%	1%	0%	-12%	4%	-3%
Cc1cccc(N2CCN(C(=O)C3CCN(S(=O)(=O)N4CCOCC4)CC3)CC2)c1C	-7%	-4%	0%	-50%	18µM*	-6%
CCc1ccc(NC(=O)c2cnc3n(c2=O)CCS3)cc1	29%	4µM*	9.5µM*	26%	u	9.2µM*
CC1(C)O[C@H]2[C@@H](O1)[C@@H](C(=O)Nc1ccccc1C(F)(F)F)O[C@@H]1OC(C)(C)O[C@@H]12	x	x	0%	12%	x	x
Cc1cccc(-n2cnc3c(c2=O)c2nc4ccccc4nc2n3Cc2ccco2)c1	-2%	0%	u	u	18µM*	15%
O=C(NCc1ccc(F)cc1)c1cnn2ccccc12	3.2µM*	2µM*	12µM*	13µM*	u	u
N#Cc1cccc(CS(=O)(=O)c2nnnn2C2CCCCC2)c1	x	x	x	22%	x	x
O=C(COc1ccccc1)Nc1ccc(-c2ccc(N3CCOCC3)nn2)cc1	u	2.2µM*	u	x	20%	u
COc1ccccc1NC(=O)Nc1nnc(C(C)C)s1	u	u	17µM*	22µM*	u	u
COc1ccc(CCNc2ccc(N3C(=O)CC(C)C3=O)cc2[N+](=O)[O-])cc1 (centres undefined)	-3%	-2%	0%	x	-29%	-5%
CC(=O)c1cccc(NC(=O)CSc2ccc(-c3ccco3)nn2)c1	12%	15%	24µM*	x	-13%	-13%
CCOC(=O)C1CCN(S(=O)(=O)c2cccc(-c3cn4cc(C)ccc4n3)c2)CC1	0%	-10%	8.5µM*	-48%	u	-7%
COc1ccc(-c2nc(SCC(=O)NCC3CCCO3)c(-c3ccc(Cl)cc3)[nH]2)cc1 (centres undefined)	x	x	-2%	0%	x	x
O=C(N/N=C/c1ccc(-c2ccccc2Cl)o1)c1ccccc1	0%	16%	13µM*	u	-15%	18%
CCOC(=O)c1[nH]c2ccc(Cl)cc2c1NC(=O)/C=C/c1ccc2c(c1)OCO2	-10%	-16%	6%	-24%	-2%	14%
COc1ccc(-c2cn3nc(N4CCC(C(=O)Nc5cccc(OC)c5)CC4)sc3n2)cc1	x	x	-9%	x	x	x
Cc1cc(C(=O)N/N=C/c2cccc(Cl)c2Cl)no1	u	u	11µM*	20%	u	21µM*
CCOC(=O)c1ccc(NC(=O)/C=C/c2cccs2)cc1	u	u	11µM*	u	u	-1%
CC(C)(C)OC(=O)NCc1ccc(NC(=O)c2nc[nH]c2C(=O)NCCN(CCNC(=O)c2[nH]cnc2C(=O)Nc2ccc(CNC(=O)OC(C)(C)C)cc2)CCNC(=O)c2[nH]cnc2C(=O)Nc2ccc(CNC(=O)OC(C)(C)C)cc2)cc1	x	x	x	x	7%	3%
Cc1ccc2nc(C(O)C(O)c3nc4ccc(C)cc4[nH]3)[nH]c2c1 (centres undefined)	8%	19%	11µM*	-8%	u	u
CCOC(=O)C1CCCN(C(=O)c2cc(-c3ccc(C)cc3)nc3ccccc23)C1 (centres undefined)	13%	16%	4.8µM*	-37%	u	0%
COc1ccc(CCNC(=O)c2ccc(Cn3c(SCc4ccccc4)nc4cccnc43)cc2)cc1	x	x	-20%	-6%	x	x
CN1CCN(c2ccc(-c3cccc(NC(=O)COc4ccc(Cl)cc4)c3)nn2)CC1	2.8µM*	2µM*	1.1µM*	x	u	2.1µM*
O=C(NNC(=O)c1nn(-c2ccc(F)cc2)ccc1=O)c1ccc(Cl)cc1	3%	9%	u	x	-26%	-4%
